Test results from the supplement of paper PMC10849652.
About 7,900 targets were measured; listed, in parts, are those with a hit and a random draw of the rest. About 0.6% of all pairs of compound and target were hits.

Compound: Cc1nc(Nc2ncc(C(=O)Nc3c(C)cccc3Cl)s2)cc(N2CCN(CCO)CC2)n1 [dasatinib]
Test: log2 fold change, soluble protein after heating vs DMSO (PISA); higher = thermal stabilisation; K562 cells, 10 uM, 30 min; active = over 0.2 and 3.5 SD of the protein, either way, in both replicates (recomputed)
How it was run: (§1)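 Quantification of soluble protein used TMTpro 16plex LC-MS/MS, with channel sums equalised. Samples were the supernatant after 21,000xg for 90 min of pooled aliquots from K562 cells (2×10^6 cells/mL) treated with 10 μM compound for 30 min, heated for 3 min over 48°C-58°C, and extracted in PBS with 0.5% NP-40 at 4°C. Values, from duplicates, describe thermal stability against control samples on a log2 fold-change scale.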

Chain of UniProt Q92973 (Q92973 whole entry, looked up): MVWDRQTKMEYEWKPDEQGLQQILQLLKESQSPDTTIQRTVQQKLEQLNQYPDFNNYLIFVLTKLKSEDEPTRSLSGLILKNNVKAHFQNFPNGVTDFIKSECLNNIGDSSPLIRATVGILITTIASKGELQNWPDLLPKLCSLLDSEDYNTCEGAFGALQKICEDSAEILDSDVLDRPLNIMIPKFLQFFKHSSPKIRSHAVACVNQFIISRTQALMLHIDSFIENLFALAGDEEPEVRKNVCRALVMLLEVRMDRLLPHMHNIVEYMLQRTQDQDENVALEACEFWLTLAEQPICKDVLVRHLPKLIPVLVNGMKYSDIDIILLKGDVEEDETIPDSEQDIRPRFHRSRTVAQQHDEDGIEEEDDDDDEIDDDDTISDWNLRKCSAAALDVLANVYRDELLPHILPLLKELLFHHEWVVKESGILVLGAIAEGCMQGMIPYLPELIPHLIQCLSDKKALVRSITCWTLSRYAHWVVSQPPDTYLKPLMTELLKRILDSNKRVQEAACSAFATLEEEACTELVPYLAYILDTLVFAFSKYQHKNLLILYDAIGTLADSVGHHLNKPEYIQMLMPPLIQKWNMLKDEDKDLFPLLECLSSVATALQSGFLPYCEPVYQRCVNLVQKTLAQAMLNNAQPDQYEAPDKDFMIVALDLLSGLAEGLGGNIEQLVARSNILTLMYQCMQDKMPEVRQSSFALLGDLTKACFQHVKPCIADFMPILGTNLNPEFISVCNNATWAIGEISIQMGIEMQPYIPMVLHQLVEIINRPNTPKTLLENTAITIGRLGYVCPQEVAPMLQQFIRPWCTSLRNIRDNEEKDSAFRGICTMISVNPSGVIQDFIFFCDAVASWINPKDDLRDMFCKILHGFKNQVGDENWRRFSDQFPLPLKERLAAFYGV
Chain of UniProt O60763 (O60763 whole entry, looked up): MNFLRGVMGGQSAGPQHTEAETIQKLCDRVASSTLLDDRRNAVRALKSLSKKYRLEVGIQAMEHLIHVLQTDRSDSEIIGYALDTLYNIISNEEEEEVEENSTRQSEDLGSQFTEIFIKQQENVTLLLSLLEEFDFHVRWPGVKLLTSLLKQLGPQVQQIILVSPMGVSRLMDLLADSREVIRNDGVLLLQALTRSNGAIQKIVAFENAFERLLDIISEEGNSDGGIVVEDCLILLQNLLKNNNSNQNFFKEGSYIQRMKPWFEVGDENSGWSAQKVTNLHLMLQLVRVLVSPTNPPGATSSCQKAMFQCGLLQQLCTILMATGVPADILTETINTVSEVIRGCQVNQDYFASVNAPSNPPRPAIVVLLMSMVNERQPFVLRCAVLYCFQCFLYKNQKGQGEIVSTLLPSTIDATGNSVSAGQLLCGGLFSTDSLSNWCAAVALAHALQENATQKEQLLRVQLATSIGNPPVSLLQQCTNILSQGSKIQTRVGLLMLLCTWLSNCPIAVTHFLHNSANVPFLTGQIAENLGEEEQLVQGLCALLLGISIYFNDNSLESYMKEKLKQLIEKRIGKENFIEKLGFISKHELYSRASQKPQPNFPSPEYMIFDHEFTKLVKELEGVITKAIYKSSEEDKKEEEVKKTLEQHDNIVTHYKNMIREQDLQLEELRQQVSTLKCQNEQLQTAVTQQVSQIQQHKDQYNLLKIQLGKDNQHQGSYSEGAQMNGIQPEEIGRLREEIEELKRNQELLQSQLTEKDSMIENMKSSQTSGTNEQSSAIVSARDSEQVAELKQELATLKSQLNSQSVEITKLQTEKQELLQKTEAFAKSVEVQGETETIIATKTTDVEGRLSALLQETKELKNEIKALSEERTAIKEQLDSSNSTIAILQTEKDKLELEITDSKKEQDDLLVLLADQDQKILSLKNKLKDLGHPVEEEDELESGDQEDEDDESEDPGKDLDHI
Chain of UniProt Q9UID3 (Q9UID3 whole entry, looked up): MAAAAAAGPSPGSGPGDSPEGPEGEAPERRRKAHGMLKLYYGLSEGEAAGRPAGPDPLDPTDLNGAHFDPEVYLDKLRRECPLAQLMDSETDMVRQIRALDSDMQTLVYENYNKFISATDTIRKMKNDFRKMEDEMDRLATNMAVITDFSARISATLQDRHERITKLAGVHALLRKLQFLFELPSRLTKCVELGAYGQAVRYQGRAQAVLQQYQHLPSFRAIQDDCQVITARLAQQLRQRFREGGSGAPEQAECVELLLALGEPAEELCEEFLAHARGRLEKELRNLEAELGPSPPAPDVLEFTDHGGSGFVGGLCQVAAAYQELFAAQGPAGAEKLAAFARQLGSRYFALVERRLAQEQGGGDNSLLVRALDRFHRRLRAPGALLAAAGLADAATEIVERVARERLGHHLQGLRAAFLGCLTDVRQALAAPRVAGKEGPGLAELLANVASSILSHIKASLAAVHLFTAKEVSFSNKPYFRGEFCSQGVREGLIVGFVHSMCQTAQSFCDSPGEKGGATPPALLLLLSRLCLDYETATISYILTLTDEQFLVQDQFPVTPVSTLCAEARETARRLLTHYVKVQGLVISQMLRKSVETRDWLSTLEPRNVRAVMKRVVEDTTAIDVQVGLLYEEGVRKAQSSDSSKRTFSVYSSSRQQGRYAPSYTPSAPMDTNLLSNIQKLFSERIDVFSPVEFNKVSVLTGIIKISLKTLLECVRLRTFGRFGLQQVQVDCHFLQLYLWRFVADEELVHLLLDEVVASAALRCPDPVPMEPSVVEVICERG
Chain of UniProt Q9UL33 (Q9UL33 whole entry, looked up): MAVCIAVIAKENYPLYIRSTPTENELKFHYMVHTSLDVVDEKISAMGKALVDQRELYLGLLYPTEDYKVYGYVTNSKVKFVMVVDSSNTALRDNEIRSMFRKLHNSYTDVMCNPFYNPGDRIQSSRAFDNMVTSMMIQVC
Chain of UniProt Q96AJ9 (Q96AJ9 whole entry, looked up): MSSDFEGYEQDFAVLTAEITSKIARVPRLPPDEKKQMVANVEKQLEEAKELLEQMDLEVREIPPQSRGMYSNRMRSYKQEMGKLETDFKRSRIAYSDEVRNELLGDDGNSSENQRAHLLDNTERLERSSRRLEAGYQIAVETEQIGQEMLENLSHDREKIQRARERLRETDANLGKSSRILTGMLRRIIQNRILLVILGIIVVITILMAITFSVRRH
Chain of UniProt Q969T4 (Q969T4 whole entry, looked up): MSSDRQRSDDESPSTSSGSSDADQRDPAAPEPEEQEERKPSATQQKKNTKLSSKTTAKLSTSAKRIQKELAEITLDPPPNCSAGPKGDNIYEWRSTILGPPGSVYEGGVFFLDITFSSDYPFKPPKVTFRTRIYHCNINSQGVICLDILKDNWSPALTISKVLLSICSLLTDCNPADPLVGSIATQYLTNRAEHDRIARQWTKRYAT
Chain of UniProt O95155 (O95155 whole entry, looked up): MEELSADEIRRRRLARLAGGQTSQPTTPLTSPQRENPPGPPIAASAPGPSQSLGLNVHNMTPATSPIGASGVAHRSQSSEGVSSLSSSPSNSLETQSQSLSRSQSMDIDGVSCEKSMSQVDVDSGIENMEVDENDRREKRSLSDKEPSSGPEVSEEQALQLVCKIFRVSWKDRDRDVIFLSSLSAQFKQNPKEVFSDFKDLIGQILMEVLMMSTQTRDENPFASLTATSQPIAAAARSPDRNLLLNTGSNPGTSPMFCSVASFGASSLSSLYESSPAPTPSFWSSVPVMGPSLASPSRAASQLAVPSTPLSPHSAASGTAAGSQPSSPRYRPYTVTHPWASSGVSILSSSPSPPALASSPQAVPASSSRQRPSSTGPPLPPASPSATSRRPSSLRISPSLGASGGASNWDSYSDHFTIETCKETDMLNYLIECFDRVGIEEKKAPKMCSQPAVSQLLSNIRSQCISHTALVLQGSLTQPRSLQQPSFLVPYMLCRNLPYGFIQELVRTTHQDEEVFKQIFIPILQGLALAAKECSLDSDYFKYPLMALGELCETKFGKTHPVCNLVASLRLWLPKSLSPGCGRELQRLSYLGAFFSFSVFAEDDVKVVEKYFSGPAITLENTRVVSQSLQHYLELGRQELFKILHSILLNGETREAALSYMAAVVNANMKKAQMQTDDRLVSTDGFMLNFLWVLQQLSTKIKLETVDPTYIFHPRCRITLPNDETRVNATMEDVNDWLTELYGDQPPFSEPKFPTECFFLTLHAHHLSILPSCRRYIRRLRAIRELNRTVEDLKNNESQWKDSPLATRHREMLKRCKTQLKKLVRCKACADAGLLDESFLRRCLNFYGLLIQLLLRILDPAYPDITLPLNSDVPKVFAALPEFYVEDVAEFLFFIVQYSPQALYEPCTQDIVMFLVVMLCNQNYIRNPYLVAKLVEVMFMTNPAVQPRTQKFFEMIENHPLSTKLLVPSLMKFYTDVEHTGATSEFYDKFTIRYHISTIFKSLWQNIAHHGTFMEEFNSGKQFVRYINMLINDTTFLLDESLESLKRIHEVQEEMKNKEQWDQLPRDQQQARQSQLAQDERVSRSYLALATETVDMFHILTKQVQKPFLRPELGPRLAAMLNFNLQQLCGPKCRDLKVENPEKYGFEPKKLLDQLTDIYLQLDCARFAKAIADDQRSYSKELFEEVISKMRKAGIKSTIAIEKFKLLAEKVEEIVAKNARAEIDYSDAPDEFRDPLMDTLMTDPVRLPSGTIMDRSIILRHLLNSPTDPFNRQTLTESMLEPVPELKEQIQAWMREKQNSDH
Chain of UniProt Q96FX7 (Q96FX7 whole entry, looked up): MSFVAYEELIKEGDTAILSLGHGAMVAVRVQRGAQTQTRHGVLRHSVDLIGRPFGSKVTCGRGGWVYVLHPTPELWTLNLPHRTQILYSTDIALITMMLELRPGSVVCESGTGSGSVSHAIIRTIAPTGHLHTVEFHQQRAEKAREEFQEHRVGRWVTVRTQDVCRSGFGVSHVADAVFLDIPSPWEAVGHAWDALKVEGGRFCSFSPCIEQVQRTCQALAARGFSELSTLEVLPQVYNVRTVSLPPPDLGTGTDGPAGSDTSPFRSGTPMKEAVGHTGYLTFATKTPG
Chain of UniProt Q9UDW1 (Q9UDW1 whole entry, looked up): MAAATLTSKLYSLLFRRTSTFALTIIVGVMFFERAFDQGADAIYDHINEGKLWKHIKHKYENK

log2 fold change, inactive:
VTA1 (UniProt Q9NP79) -0.109
UBE4B isoform 4 (UniProt O95155) -0.069
USO1 isoform 2 (UniProt O60763) -0.052
VPS16 (UniProt Q9H269) -0.14
WAPL isoform 3 (UniProt Q7Z5K2) -0.081
VTI1A (UniProt Q96AJ9) 0.004
VPS8 (UniProt Q8N3P4) -0.107
UFL1 (UniProt O94874) -0.165
UTP4 (UniProt Q969X6) 0.039
UTP14A (UniProt Q9BVJ6) 0.07
UGGT1 (UniProt Q9NYU2) -0.007
VPS18 (UniProt Q9P253) -0.194
UBA6 -0.035
TMEM161A (UniProt Q9NX61) -0.09
TNFRSF10A (UniProt O00220) -0.015
TRMT61A (UniProt Q96FX7) 0.011
TRAPPC8 (UniProt Q9Y2L5) -0.133
UBE2S (UniProt Q16763) 0.001
UBE2E3 (UniProt Q969T4) -0.113
UCHL5 (UniProt Q9Y5K5) -0.152
VTI1B (UniProt Q9UEU0) -0.011
TNPO1 (UniProt Q92973) -0.067
UQCR10 (UniProt Q9UDW1) -0.009
TMEM87B (UniProt Q96K49) 0.002
USP34 (UniProt Q70CQ2) -0.141
USP14 (UniProt P54578) -0.087
VPS51 (UniProt Q9UID3) -0.126
UBE2J1 (UniProt Q9Y385) -0.028
UBE3D (UniProt Q7Z6J8) -0.071
TRAM1 (UniProt Q15629) -0.138
TOP2A isoform 4 (UniProt P11388) 0.102
XPNPEP3 (UniProt Q9NQH7) 0.021
TRAPPC2L (UniProt Q9UL33) -0.118
XPO5 (UniProt Q9HAV4) -0.11
WDHD1 (UniProt O75717) -0.076
VDAC1 (UniProt P21796) 0.035

Compound: Cc1ncc(-c2ccnc(Nc3ccc(S(C)(=O)=O)cc3)n2)n1C(C)C
Test: as above
How it was run: as §1

log2 fold change, inactive:
VTA1 (UniProt Q9NP79) -0.005
UBE4B isoform 4 (UniProt O95155) -0.024
USO1 isoform 2 (UniProt O60763) 0.032
VPS16 (UniProt Q9H269) -0.022
WAPL isoform 3 (UniProt Q7Z5K2) -0.03
VTI1A (UniProt Q96AJ9) -0.005
VPS8 (UniProt Q8N3P4) 0.035
UFL1 (UniProt O94874) 0.083
UTP4 (UniProt Q969X6) 0.143
UTP14A (UniProt Q9BVJ6) -0.118
UGGT1 (UniProt Q9NYU2) -0.036
VPS18 (UniProt Q9P253) -0.022
UBA6 -0.024
TMEM161A (UniProt Q9NX61) -0.021
TNFRSF10A (UniProt O00220) 0.058
TRMT61A (UniProt Q96FX7) -0.07
TRAPPC8 (UniProt Q9Y2L5) 0.059
UBE2S (UniProt Q16763) 0.04
UBE2E3 (UniProt Q969T4) 0.025
UCHL5 (UniProt Q9Y5K5) 0.007
VTI1B (UniProt Q9UEU0) 0.027
TNPO1 (UniProt Q92973) -0.079
UQCR10 (UniProt Q9UDW1) -0.059
TMEM87B (UniProt Q96K49) 0.05
USP34 (UniProt Q70CQ2) -0.223
USP14 (UniProt P54578) 0.015
VPS51 (UniProt Q9UID3) -0.042
UBE2J1 (UniProt Q9Y385) -0.189
UBE3D (UniProt Q7Z6J8) 0.037
TRAM1 (UniProt Q15629) 0.072
TOP2A isoform 4 (UniProt P11388) -0.11
XPNPEP3 (UniProt Q9NQH7) -0.041
TRAPPC2L (UniProt Q9UL33) 0.064
XPO5 (UniProt Q9HAV4) -0.054
WDHD1 (UniProt O75717) -0.021
VDAC1 (UniProt P21796) -0.005
